In PubChem BioAssay AID1918990 (ICCB-Longwood Screening Facility, Harvard Medical School, 2023):
The whole screen tested about 29,000 compounds, of which about 85 (0.3%) were called active.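 Rule for the calls: active = replicate mean overnight rise in green fluorescent reporter signal, 3 or more SD over negative controls; inactive = the rest.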 Shown is part of a subset that was picked to be rich in actives.

assay: activators of Burkholderia fixLJ two-component system, primary screen, B. multivorans, GFP reporter (AID 1918990); conditions: B. multivorans fixK-promoter GFP reporter, 18 h; active compounds read high

SMILES	z-score
COc1ccc(Cl)cc1NC(=O)NCC1CCN(Cc2ccccc2F)CC1	-7.23 (inactive)
CCC1CCCCN1S(=O)(=O)c1ccc(NC(=O)c2cc(=O)c3ccccc3o2)cc1 (centres undefined)	-1.59 (inactive)
CCCCOCC(=O)N1CCCC(c2ccn(CC(=O)O)n2)C1 (centres undefined)	-2.17 (inactive)
COc1ccc(C(=O)Nc2onc3c2CCCC3)cc1	-2.06 (inactive)
CC(=O)N1CCCCC1C(=O)Nc1cccc(-n2cccn2)c1 (centres undefined)	-4.62 (inactive)
CCOc1ccccc1C(=O)NC1(C(F)(F)F)NC(=O)N(CCc2ccc(OC)c(OC)c2)C1=O (centres undefined)	-3.27 (inactive)
Cc1cc(OCC(=O)Nc2ncn[nH]2)c(C)c(C)c1Br	0.56 (inactive)
COc1cc2c(=O)c(S(=O)(=O)c3ccc(C(C)C)cc3)cn(Cc3ccccc3C)c2cc1OC	0.3 (inactive)
Cc1nc2c(-c3ccccc3)c(C)nn2c(C)c1CCC(=O)NCCc1ccccc1	-0.95 (inactive)
Cc1ccc(C(=O)NCCc2nc(N)cc(=O)[nH]2)n1C(F)F	-0.52 (inactive)
CCCNC(=O)CCn1nc(-c2ccccc2)c2ccccc2c1=O	-2.63 (inactive)
Cn1nnnc1SCCNCc1ccc(Cl)c(Cl)c1	-2.02 (inactive)
CCCCNC(=O)c1ccc2c(c1)NC(=O)C(C(C)C)N2 (centres undefined)	0.08 (inactive)
COc1ccccc1C1C(C(=O)N2CCCCC2)=C(C)Nc2nc3ccccc3n21 (centres undefined)	-0.33 (inactive)
COc1ccc(-c2noc(CCC(=O)N(C)c3ccccc3C)n2)cc1	-1.83 (inactive)
CC(=O)c1c(C)n(S(=O)(=O)c2ccc(Cl)cc2)c2ccc(NS(=O)(=O)c3ccc(Cl)cc3)cc12	-0.71 (inactive)
CC(NC(=O)CCN1CCN(C)CC1)c1cnn(-c2ccccc2)c1 (centres undefined)	0.09 (inactive)
COc1ccc(CNC(=O)Cn2nnc(-c3ccc(S(C)(=O)=O)cc3)n2)cc1	0.3 (inactive)
CN(Cc1cnn(-c2ccc(F)cc2)c1)C(=O)C(C)(C)N1CCOCC1	-1.96 (inactive)
COc1cc(OC)c(NC(=O)c2c3c(nn2C)-c2ccccc2SC3)cc1Cl	1.42 (inactive)

SMILES	z-score
C=CCCC(=O)N1CCC[C@]2(C1)CN(C(=O)c1ccccc1CC)CCC2O (some centres undefined)	-0.53 (inactive)
CCN(C(=O)Cn1cnc2sc(C)c(S(=O)(=O)N3CCN(c4ncccn4)CC3)c2c1=O)c1ccccc1F	-2.69 (inactive)
Cc1c[nH]c(CNC(=O)COCc2nc3ccc(F)cc3[nH]2)c(C)c1=O	-1.57 (inactive)
Nc1ccnc(N2CCCC(c3[nH]ncc3-c3ccc(F)cc3)C2)n1 (centres undefined)	-0.16 (inactive)
O=C1CCC2(CCCN(C(=O)c3n[nH]c4c3CCCC4)C2)CN1CC1CC1 (centres undefined)	-0.52 (inactive)
Cc1nc2nc(SCC(=O)N(Cc3ccccc3)C(C)C)nn2c(C)c1Cc1ccccc1Cl	-2.35 (inactive)
COc1cccc(CNC(=O)C2CCC(CNS(=O)(=O)c3cccs3)CC2)c1 (centres undefined)	-0.11 (inactive)
CNC(=O)c1cccc(NC(=O)CCCc2cccs2)c1C	-1.26 (inactive)
COc1ccc(CNC(=O)c2cc3c(s2)-c2ccccc2OC3)cc1	0.73 (inactive)
Cc1ccc(S(=O)(=O)N2CCCC(C(=O)CCc3ccccc3)C2)s1 (centres undefined)	-1.15 (inactive)
Cc1cccc2nc(-c3ccc(Cl)s3)c(Nc3ccc4c(c3)OCCO4)n12	0.38 (inactive)
CC(C)CC(=O)C1CCCN(C(=O)c2ccc(N3CCC(O)CC3)nc2)C1 (centres undefined)	0.49 (inactive)
Cn1c(=O)c2c(nc(SCC(=O)Nc3ccc(F)cc3)n2Cc2ccc(Cl)cc2)n(C)c1=O	-2.04 (inactive)
COc1ccccc1CNC(=O)Cn1nccc1C1CCCNC1 (centres undefined)	0 (inactive)
CC(C)c1nnsc1C(=O)Nc1ccc(CC(=O)NC2CC2)cc1	-0.11 (inactive)
COc1ccc(CNc2nc(-c3ccccc3)nn2C(=O)c2ccccc2OC)cc1	0.5 (inactive)
Cc1nc(C2CCN(S(=O)(=O)CCC3CCS(=O)(=O)C3)CC2)no1 (centres undefined)	0.66 (inactive)
CCOc1ccccc1NC(=O)Cn1c(=O)n(Cc2ccco2)c(=O)c2sc3ccccc3c21	-1.53 (inactive)
CC(=O)c1ccc(N2CCN(c3nc4c(S(=O)(=O)c5ccccc5)nnn4c4ccc(Cl)cc34)CC2)cc1	0.23 (inactive)
